Data taken from the supplement of paper PMC11006884.
About 6,500 targets were measured; listed, in parts, are those with a hit and a random draw of the rest. About 2% of all pairs of compound and target were hits.

Compound: COC(=O)C#Cc1ccccc1 [methyl 3-phenylpropiolate]
Experiment: log2 ratio of iodoacetamide-alkyne labeling of the cysteine site, DMSO over compound (competition); higher = stronger covalent engagement of the cysteine by the compound, active = 1 or more
Conditions: 500 µM; treatment time 1 h; system: HEK293T cell lysate
Procedure, shortened: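 Three replicates, each with duplicate channels, were prepared from HEK293T lysate (2 mg/mL) treated with vehicle or electrophile at 500 µM for 1 h at ambient temperature. Iodoacetamide alkyne was then applied for 1 h, and samples were clicked to sCIP-TMT reagents, pooled, trypsin-digested overnight at 37 °C, enriched on streptavidin, acid-eluted and analysed on Orbitrap Eclipse LC-MS/MS with FAIMS, with FragPipe quantification. The log2 competition ratio per cysteine is the mean control-channel divided by the mean compound-channel reporter intensity. Cysteines quantified in only one replicate were left out.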

UniProt Q8IY37, sequence (Q8IY37 whole entry, looked up): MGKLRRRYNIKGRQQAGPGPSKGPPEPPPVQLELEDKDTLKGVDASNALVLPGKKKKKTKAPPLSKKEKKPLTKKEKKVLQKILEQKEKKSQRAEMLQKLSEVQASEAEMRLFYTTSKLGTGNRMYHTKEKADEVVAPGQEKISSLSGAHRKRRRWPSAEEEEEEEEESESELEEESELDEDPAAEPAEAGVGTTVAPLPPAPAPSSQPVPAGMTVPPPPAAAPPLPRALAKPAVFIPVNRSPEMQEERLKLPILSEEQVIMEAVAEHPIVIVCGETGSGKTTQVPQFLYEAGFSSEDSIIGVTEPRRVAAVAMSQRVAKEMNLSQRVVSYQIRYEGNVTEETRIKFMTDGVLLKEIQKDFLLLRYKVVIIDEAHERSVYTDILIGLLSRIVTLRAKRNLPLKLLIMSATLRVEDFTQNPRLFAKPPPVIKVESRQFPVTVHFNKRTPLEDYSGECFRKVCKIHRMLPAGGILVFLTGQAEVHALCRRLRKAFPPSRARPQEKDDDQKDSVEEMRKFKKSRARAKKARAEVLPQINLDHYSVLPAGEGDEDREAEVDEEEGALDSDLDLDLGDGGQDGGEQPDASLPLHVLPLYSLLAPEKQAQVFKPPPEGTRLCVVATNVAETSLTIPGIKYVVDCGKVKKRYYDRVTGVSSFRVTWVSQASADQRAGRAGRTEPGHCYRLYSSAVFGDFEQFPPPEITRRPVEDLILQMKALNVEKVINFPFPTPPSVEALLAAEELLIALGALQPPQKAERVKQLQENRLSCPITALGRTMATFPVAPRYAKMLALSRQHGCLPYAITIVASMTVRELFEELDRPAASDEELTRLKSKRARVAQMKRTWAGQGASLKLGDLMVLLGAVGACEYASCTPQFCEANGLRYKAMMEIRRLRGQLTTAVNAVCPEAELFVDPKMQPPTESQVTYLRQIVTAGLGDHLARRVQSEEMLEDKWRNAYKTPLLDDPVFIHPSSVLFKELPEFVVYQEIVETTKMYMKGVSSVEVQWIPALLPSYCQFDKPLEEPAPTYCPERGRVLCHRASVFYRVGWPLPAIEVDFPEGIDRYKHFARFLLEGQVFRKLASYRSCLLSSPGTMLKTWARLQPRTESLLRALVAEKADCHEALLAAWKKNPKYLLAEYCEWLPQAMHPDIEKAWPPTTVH
UniProt Q8TEV9, sequence (Q8TEV9 whole entry): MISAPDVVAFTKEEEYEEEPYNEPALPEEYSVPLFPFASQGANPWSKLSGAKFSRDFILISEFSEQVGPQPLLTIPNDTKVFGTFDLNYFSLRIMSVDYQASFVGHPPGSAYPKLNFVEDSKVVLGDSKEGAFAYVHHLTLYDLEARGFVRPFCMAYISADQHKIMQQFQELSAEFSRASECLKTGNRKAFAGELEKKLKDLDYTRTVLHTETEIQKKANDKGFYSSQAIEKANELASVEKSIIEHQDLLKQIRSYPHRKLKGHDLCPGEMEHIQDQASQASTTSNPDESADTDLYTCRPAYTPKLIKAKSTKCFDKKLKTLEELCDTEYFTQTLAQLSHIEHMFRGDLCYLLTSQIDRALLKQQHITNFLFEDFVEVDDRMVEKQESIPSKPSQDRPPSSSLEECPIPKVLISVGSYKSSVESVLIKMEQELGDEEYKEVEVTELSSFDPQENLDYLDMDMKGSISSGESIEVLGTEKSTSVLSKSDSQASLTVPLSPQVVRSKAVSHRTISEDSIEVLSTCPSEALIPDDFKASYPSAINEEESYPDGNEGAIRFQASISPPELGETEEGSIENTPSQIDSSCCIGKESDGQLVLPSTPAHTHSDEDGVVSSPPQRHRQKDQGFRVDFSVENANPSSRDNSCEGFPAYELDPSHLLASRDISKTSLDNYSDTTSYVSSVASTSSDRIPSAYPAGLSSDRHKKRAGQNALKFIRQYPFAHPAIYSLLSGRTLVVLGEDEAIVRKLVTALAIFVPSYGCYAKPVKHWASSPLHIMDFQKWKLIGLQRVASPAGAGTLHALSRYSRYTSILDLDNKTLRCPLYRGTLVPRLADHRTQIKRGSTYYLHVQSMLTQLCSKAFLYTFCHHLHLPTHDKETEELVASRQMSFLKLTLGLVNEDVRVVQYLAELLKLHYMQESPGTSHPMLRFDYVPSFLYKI
UniProt Q8WTS6, sequence (Q8WTS6 whole entry): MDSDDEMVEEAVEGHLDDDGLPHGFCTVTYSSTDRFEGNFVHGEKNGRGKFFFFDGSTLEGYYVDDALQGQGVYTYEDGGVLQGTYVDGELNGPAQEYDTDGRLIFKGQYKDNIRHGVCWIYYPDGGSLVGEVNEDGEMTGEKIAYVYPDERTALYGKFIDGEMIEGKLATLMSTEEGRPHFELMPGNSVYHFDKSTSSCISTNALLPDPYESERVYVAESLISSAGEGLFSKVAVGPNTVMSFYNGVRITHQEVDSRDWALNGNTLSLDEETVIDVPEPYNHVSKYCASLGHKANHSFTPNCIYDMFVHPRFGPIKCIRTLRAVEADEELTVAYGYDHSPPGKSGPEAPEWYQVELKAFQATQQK
UniProt Q96EP5, sequence (Q96EP5 whole entry, looked up): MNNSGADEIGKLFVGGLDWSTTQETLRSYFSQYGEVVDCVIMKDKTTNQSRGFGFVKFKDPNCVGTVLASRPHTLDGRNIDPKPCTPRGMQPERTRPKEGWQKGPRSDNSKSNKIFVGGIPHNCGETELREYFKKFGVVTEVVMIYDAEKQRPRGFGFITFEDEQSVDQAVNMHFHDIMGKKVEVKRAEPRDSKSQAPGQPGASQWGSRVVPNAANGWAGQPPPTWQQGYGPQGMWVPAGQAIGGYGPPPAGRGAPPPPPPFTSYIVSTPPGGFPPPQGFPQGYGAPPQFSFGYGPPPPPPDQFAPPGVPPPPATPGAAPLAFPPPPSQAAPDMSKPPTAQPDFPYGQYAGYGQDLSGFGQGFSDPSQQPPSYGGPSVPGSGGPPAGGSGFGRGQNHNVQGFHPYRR
UniProt Q96SU4, sequence (Q96SU4 whole entry, looked up): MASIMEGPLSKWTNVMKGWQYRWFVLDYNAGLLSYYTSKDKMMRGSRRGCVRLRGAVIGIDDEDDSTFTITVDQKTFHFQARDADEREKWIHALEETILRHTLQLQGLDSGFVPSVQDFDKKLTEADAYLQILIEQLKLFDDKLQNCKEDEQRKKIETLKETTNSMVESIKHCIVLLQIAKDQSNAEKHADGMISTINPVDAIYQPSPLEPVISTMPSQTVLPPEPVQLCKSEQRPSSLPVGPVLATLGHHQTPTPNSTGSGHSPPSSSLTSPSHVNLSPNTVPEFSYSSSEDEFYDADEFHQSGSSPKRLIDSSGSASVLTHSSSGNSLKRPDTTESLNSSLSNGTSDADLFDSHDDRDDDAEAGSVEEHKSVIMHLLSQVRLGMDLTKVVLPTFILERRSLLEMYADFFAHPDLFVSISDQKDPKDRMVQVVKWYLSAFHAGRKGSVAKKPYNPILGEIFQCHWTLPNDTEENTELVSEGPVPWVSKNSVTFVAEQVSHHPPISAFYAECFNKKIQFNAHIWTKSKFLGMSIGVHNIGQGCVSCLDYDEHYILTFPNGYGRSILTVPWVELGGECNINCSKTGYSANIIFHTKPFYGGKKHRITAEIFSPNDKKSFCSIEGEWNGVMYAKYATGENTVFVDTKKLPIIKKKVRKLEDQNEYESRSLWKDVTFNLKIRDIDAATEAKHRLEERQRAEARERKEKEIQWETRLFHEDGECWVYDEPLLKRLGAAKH
UniProt Q86U28, sequence (Q86U28 whole entry, looked up): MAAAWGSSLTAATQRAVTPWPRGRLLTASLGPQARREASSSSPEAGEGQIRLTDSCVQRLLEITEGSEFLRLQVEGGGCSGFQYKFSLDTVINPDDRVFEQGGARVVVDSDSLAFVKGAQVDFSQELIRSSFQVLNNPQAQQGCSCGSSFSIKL
UniProt Q8NFF5, sequence (Q8NFF5 whole entry, looked up): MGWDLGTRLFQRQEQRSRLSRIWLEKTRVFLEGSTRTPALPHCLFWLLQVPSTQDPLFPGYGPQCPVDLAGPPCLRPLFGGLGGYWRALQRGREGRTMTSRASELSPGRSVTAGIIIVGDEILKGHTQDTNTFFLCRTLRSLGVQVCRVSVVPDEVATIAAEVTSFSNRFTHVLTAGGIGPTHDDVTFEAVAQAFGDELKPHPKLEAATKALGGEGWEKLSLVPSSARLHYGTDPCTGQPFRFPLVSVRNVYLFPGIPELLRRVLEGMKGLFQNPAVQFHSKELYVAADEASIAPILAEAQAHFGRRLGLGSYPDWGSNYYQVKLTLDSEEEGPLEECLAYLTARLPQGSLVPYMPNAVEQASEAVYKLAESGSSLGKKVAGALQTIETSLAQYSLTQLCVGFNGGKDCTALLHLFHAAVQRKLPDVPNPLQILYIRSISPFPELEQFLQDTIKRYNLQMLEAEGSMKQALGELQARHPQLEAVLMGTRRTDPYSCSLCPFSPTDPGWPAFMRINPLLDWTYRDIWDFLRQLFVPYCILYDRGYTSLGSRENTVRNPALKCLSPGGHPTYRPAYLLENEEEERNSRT
UniProt Q92917, sequence (Q92917 whole entry, looked up): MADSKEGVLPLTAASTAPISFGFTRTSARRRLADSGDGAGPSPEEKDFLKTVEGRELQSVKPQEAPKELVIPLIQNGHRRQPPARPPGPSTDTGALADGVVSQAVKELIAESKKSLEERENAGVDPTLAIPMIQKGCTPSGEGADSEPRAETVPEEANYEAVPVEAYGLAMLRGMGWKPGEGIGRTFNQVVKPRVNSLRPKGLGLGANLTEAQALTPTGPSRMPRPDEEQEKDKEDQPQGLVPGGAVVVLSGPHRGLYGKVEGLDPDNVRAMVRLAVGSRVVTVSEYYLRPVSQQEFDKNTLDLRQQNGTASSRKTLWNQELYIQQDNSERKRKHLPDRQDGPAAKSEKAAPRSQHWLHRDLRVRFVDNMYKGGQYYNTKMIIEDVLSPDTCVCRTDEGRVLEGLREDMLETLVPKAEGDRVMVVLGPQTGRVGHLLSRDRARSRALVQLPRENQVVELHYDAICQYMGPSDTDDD

Target	log2 ratio of iodoacetamide-alkyne labeling
UniProt Q8WU20_C415	0.241 (inactive)
UniProt Q8WUQ7_C699	0.0859 (inactive)
INTS1 C643 (UniProt Q8N201)	0.127 (inactive)
SMCR8 C644 (UniProt Q8TEV9)	0.488 (inactive)
UniProt Q86Y56_C409	0.492 (inactive)
SETD7 C200 (UniProt Q8WTS6)	0.34 (inactive)
DHX37 C1026 (UniProt Q8IY37)	0.317 (inactive)
UniProt Q96L50_C246	0.109 (inactive)
OSBPL9 C720 (UniProt Q96SU4)	-0.0484 (inactive)
GPKOW C394 (UniProt Q92917)	-0.0148 (inactive)
ISCA2 C144 (UniProt Q86U28)	1.59 (active)
FLAD1 C499 (UniProt Q8NFF5)	1.06 (active)
DAZAP1 C39 (UniProt Q96EP5)	0.0955 (inactive)
